Screens from PubChem BioAssay.
This is one part of a sample in which hits are shown more often than they occur.
USP2a block: blocks human ubiquitin-specific protease USP2a; USP2 core, Ub-CHOP2 coupled fluorogenic reporter, 485/531; hit rate 0.01% among 330,000; Potency, µM (highest dose often 38.3 µM), inactives show at the top dose activity change, negative = inhibition, actives largely listed as inhibitors; O75604;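 further: plate controls were DMSO wells for no effect and full inhibition by NEM control for full effect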
Target sequence (O75604 whole entry, looked up): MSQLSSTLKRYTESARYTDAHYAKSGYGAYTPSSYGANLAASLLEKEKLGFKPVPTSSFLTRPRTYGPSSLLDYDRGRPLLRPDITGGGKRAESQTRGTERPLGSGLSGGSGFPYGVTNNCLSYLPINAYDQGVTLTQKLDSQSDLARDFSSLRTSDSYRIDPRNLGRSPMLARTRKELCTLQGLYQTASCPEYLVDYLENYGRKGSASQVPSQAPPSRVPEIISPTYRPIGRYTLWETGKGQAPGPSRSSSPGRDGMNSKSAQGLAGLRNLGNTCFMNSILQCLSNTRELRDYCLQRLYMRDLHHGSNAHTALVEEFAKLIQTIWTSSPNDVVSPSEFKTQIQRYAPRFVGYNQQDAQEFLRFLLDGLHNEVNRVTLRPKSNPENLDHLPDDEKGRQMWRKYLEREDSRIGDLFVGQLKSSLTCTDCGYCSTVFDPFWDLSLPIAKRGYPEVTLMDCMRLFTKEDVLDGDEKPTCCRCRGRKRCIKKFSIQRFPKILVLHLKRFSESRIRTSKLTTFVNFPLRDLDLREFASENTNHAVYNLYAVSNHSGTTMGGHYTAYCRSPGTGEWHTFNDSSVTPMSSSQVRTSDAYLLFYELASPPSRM
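Cell-free coupled assay: 10nM USP2 core preincubated 30min RT with compound in Tris-HCl pH 8.0/CaCl2/CHAPS buffer, then 25nM Ub-CHOP2 and 25nM reporter substrate; fluorescence (Ex 485/Em 531) read after 60min RT, normalized to NEM inhibition, concentration-response curves fitted.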
Eya2 phos inh: inhibitors of human Eya2 phosphatase activity; hit rate 0.006% among 330,000; O00167; Potency, µM (highest dose often 76.9 µM), inactives show at the highest dose activity, negative = inhibition, hits mostly inhibitors; recombinant Eya2, OMFP fluorescence dephosphorylation (OMFP is methylfluorescein phosphate); further: on the % scale 0 is the no-effect control and ±100 the full control effect
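Eya2 protein (added as 0.2 uM solution) was preincubated with compound for 10 min at ambient temperature in 50 mM HEPES pH 7.5, 50 mM NaCl, 5 uM MgCl2, 0.05% BSA, 1 mM DTT. OMFP (added at 50 uM) then reacted 10 min; fluorescence read at 485/525 nm.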
ClpP mod: qHTS Assay for Activators of ClpP; purified B. subtilis ClpP, FRET peptide cleavage, 20 min; Potency, µM (doses to about 57.5 µM), for the others: at the highest dose activity change, negative = active; hit rate 1.9% among 340,000; active means well fitted falling curve with a large enough effect; inconclusive means small, poorly fitted or top-dose-only effect; inactive means no such curve, though single readings can be large or run the other way; further: the source files actives as falling curves though it sought activators and does not explain the sign; nearly all actives have a fitted effect of over 65% in size
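FRET quenching reversal measured ClpP activation: 10 microg/mL B. subtilis ClpP at pH 8 with the FRET-FV decapeptide, read at 430 nm after 320 nm excitation. The 20-min minus 0-min signal was scaled between DMSO/no-enzyme wells and ADEP (5.8 microM final).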
GALK inhibitor: galactokinase (human) inhibition; Purified GALK, Kinase-Glo residual ATP luminescence; P51570; hit rate 0.007% among 270,000; Potency, µM (titrated, usually from 57.5 µM), for inactives: top-dose activity change, negative = inhibition, most hits filed as inhibitors; AID 1868; further: on the % scale 0 is the no-effect control and ±100 the full control effect
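ATP-depletion format; final 35 uM ATP, 100 uM D-galactose, 5 nM enzyme; pH 8.0 HEPES/Mg2+ buffer; 60 min RT; luminescence read 10 min after detection reagent.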
An asterisk follows results filed as active; ? = inconclusive; . = no result shown; [ ] = dose if it differs, or a comment. Unless noted, the call rests on the fitted dose curve; in most records, active means well fitted inhibition curve with a large enough effect; inconclusive means small, poorly fitted or top-dose-only effect, or effect the other way; inactive means flat fitted curve, though single readings scatter. Potency means the concentration at half of the fitted maximal effect.

SMILES	USP2a block	Eya2 phos inh	ClpP mod	GALK inhibitor
Cc1cccc(C2(c3cccc(C)c3)OC(=O)c3ccccc32)c1	3%	-18%	3%	-2%
O=C(NC(=S)Nc1ccccc1N1CCN(C(=O)c2ccccc2)CC1)c1ccccc1F	3%	-7%	32µM*	0%
COC(=O)c1ccc(COc2ccc3c(C)c(C)c(=O)oc3c2)o1	3%	2%	2.8µM*	0%
O=C(c1ccc(F)cc1)N1CCCCC(Sc2nnnn2-c2ccccc2)C1=O (stereo not given)	-7%	11%	28µM*	-3%
CCCCNc1nc(CC)c2c(c1C#N)CCCC2	-6%	6%	28µM*	2%
Cc1nc2ccccc2c2oc(C(=O)NCCN3CCCCC3C)cc12 (stereo not given)	0%	1%	4%	0%
O=C(Nc1ccccc1C(=O)OCn1nnc2ccccc2c1=O)c1ccco1	2%	-2%	-8%	-4%
COc1ccccc1-c1noc(-c2ccc(NCC3CCCO3)c([N+](=O)[O-])c2)n1 (stereo not given)	.	.	1%	.
COc1ccc(-c2coc3c(CN4CCOCC4)c(O)ccc3c2=O)cc1	7%	-11%	3%	-1%
CCCSCCCNC(=O)c1ccc(C)c(NC(=O)c2nsc3ccccc23)c1	.	.	135%	.
Cc1ccc(NC(NC(=O)c2cccs2)C(Cl)(Cl)Cl)cc1 (stereo not given)	0%	-1%	-2%	-4%
CC1(C)CC2CC(C)(CN2C(=O)COC(=O)c2ccc(O)cc2O)C1 (stereo not given)	-3%	-3%	-1%	.
Cc1cc(F)ccc1NC(=O)c1ccc2nc(Cc3ccccc3)oc2c1	.	.	5%	.
Fc1ccc(Cn2cccc2C2=NC(c3ccccc3)CO2)cc1 (stereo not given)	2%	?	20µM*	0%
Cc1cc(C)c(NC(=O)CN(C)S(=O)(=O)c2ccc3c(c2)n(C)c(=O)c(=O)n3C)c(C)c1	2%	6%	-15%	-2%
Cc1ccc2c(c1C)OC(=O)CC2(C)C	4%	-5%	32µM*	2%
COc1ccc(NC2CCCN(C(=O)c3ccc4nccnc4c3)C2)cc1OC (stereo not given)	4%	4%	1%	-5%
CCOC(=O)Nc1ccc(C)cc1C	-1%	21%	0%	4%
COc1ccc2nc(N3C(=O)CC(C(C)c4ccccc4)C3=O)sc2c1 (stereo not given)	2%	5%	28µM*	0%
CCOc1cc(Cn2c(-c3ccc(O)c(OCC)c3)nc3ccccc32)ccc1O	.	.	10µM*	.
CC(=O)N1c2ccc(S(=O)(=O)NCC3CCC(C(=O)N4CCC(C)CC4)CC3)cc2CC1C (stereo not given)	0%	-11%	0%	1%
CCOC(=O)Cc1c(C)nc2cc(-c3ccc(C(C)(C)C)cc3)[nH]n2c1=O	2%	3%	32µM*	-3%
Cc1nc2c(C#N)c(-c3ccc(Cl)cc3)ccn2n1	-1%	7%	-22%	7%
COc1ccc(-c2cc(C(F)(F)F)nc(NC3CCCC3)n2)cc1OC	-1%	-7%	35µM*	-2%
CN1CCc2c(sc(/N=C/c3cccs3)c2C(N)=O)C1	9%	2%	10µM*	19%
SMILES	USP2a block	Eya2 phos inh	ClpP mod	GALK inhibitor
CCN(CC)c1nn2c(=O)c(C(=O)NCCc3cccc(C)c3)cnc2s1	.	.	11µM*	.
Nc1c(S(=O)(=O)c2cccs2)c2nc3ccccc3nc2n1CCc1ccccc1	-17%	-27%	.	-1%
COc1ccc(NC(=O)NCc2cccnc2)c(OC)c1	5%	-9%	-1%	2%
CNC(=O)c1ccc2nc(-c3ccccc3)c(-c3ccccc3)nc2c1	.	.	5%	.
Nc1nc(COc2ccccc2C=O)nc(Nc2ccccc2)n1	5%	-22%	25µM*	.
CCOc1ccc(C(=O)N/N=C/c2ccc(-c3ccc(S(=O)(=O)Nc4ncccn4)cc3)o2)cc1	2%	-23%	28µM*	-5%
O=C(CSc1ccc(-c2nc3ccccc3[nH]2)cn1)Nc1ccc(S(=O)(=O)N2CCCC2)cc1	1%	6%	20µM*	1%
O=C(CSc1nc2ccsc2c(=O)n1CC1CCC(C(=O)O)CC1)c1ccc(Cl)cc1 (stereo not given)	-6%	?	0%	-2%
CCNC(=S)N(Cc1ccco1)Cc1cc2cc3c(cc2[nH]c1=O)OCCO3	3%	4%	28µM*	0%
COc1ccc(CNC(=O)COC(=O)c2cc(-c3ccc(Cl)s3)nc3ccccc23)cc1	7%	3%	25µM*	1%
COc1ccc(/C=C2\SC(N3CCCCC3)=NC2=O)cc1OC	-4%	-12%	.	3%
CSCC[C@H](NC(=O)[C@@H]1Cc2ccccc2CN1)C(=O)NC(C)c1ccccc1 (stereo not given in full)	4%	-10%	-3%	8%
CN1C(=O)/C(=C/C=C2/CCCN2C)N(C)C1=S	2%	2%	.	12%
O=C(COc1ccc2c(c1)C(=O)CC1(CCCCC1)O2)NCc1ccccn1	0%	-7%	25µM*	-2%
CCOC(=O)N1CCC(NC(=O)c2ccc3c(c2)N(Cc2ccc(C)cc2)CCS3)CC1	2%	-3%	5%	3%
COCCNC(=O)C1CC(c2ccccc2[N+](=O)[O-])=NO1 (stereo not given)	3%	4%	1%	.
COc1ccc2[nH]c(=O)c(CN(C)C(=O)C3CCCCC3)cc2c1	?	15%	28µM*	1%
O=C(CCCCCn1c(=O)[nH]c2ccccc2c1=O)NCCc1ccccc1	.	.	32µM*	.
COC(=O)c1c(NC(=O)c2ccoc2C)sc2c1CCC2	-10%	7%	32µM*	0%
Cc1cccc(NC2=CC(=O)OC(C)C2)c1 (stereo not given)	2%	16%	28µM*	2%
N#Cc1nc(-c2ccccc2)oc1NCCCn1ccnc1	0%	-2%	4%	0%
O=C(COc1ccccc1)Nc1cccc(-c2nc3ccccc3[nH]2)c1	-1%	-15%	32µM*	-1%
C[C@@H]1CN([C@@H](C)CO)C(=O)CCCn2nncc2CO[C@H]1CN(C)Cc1ccccc1C(F)(F)F	.	.	1%	.
Cc1ccc(NC(=O)CN(C)C(=O)C(C)OC(=O)c2ccccc2NCCO)cc1 (stereo not given)	2%	10%	25µM*	.
Cc1ccc(NC(=O)CSCC(N)=O)cc1C	0%	7%	0%	2%
Cc1c(C)n(Cc2ccccc2)c2ccc(C(=O)NCc3ccco3)cc12	.	.	-22%	.
Cc1cc(C)c(S(=O)(=O)Nc2ccc(-c3cn4ccccc4n3)cc2)c(C)c1	-8%	-3%	?	1%
Cc1cc(C(=O)COc2ccccc2C(N)=O)c(C)n1C1CC1	0%	6%	0%	0%
COc1cccc(-c2sc3cc(OC)c(OC)cc3c2-c2ccc(OCCN3CCCCC3)cc2)c1	0%	-25%	28µM*	.
Cc1cc(C)c(S(=O)(=O)N2CCN(C(=O)CN3C(=O)NC4(CCCC4)C3=O)CC2)c(C)c1	0%	7%	35µM*	5%
